# Experimental data reported in PubChem BioAssay (EPA / NIEHS).
# “And” between values parts separate entries of the source, which are not always exact repeats. Equal entries are not always repeated. Where a structure was tested more than once in an assay, its records may differ in their call. The source made the active and inactive calls. The calls were made as follows: active = hit-call score of the fitted dose curve at least 0.9, where 1 is the maximum; inactive = score below 0.9.
# Key:
# [1] = APR_HepG2_MicrotubuleCSK_1hr: Apredica 1-hour HepG2 Assay for Microtubule CSK Stabilty (AID 2282669); conditions: HepG2 microtubule cytoskeleton imaging, actives raise or lower the signal
# How it was run: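 HepG2 cells exposed 1 h to 0.39–200 uM compound (0.5% DMSO, duplicates), then formaldehyde-fixed, permeabilized and immunostained for alpha-tubulin with Hoechst nuclei. Imaged by ArrayScan high-content analysis; bidirectional fit versus DMSO.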
# [2] = APR_HepG2_NuclearSize_1hr: Apredica 1-hour HepG2 Assay for Nuclear Size (AID 2282670); conditions: high-content imaging, actives raise or lower the signal
# How it was run: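 HepG2 cells dosed 1 hr with 0.39–200 uM compound (0.5% DMSO), formaldehyde-fixed, Hoechst 33342-stained and imaged at 20x; nuclear diameter from nuclear stain, fitted bidirectionally against DMSO.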
# [3] = APR_HepG2_p53Act_1hr: Apredica 1-hour HepG2 Assay for p53 Activation (AID 2282671); conditions: high-content imaging, actives raise or lower the signal
# How it was run: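 HepG2 cells treated 1 h with compound at 0.39–200 uM (10 concentrations, duplicate) in 0.5% DMSO. Formaldehyde-fixed, permeabilised cells immunostained for p53 with Hoechst 33342; high-content imaging, bidirectional fit versus DMSO.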
# [4] = APR_HepG2_MitoticArrest_1hr: Apredica 1-hour HepG2 Assay for Mitotic Arrest (AID 2282672); conditions: high-content imaging, actives raise or lower the signal
# How it was run: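 HepG2 cells exposed 1 hr to compounds at 0.39–200 uM (0.5% v/v DMSO final), then fixed in 3.7% formaldehyde and immunostained for phospho-histone H3 with Hoechst 33342. Mitotic arrest scored by automated fluorescence imaging, fitted bidirectionally versus DMSO.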
# [5] = APR_HepG2_P-H2AX_1hr: Apredica 1-hour HepG2 Assay for H2AX Phosphorylation (AID 2282673); conditions: high-content imaging, actives raise or lower the signal
# How it was run: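 HepG2 dosed 1 hr at 0.39-200 uM (0.5% DMSO final), duplicate. Fixed in 3.7% formaldehyde, Triton permeabilized, immunostained for phospho-histone H2A.x (1:200) with Hoechst 33342; ArrayScan 20x imaging, bidirectional fit vs DMSO.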
# [6] = APR_HepG2_MitoMembPot_1hr: Apredica 1-hour HepG2 Assay for Mitochondrial Membrane Potential (AID 2282675); conditions: imaging, actives raise or lower the signal
# How it was run: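 HepG2 cells dosed 1 hour with 0.39–200 uM compound in duplicate, 0.5% DMSO final. MitoTracker Red CMXRos (250 nM, 30 min) loaded before formaldehyde fixation; fluorescence quantified by high-content imaging, bidirectional fitting versus DMSO.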
# [7] = APR_HepG2_CellCycleArrest_24hr: Apredica 24-hour HepG2 Assay for Cell Cycle Arrest (AID 2282905); conditions: imaging, actives raise or lower the signal;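 also: cell cycle arrest scored as ratio of 2N to 4N nuclear DNA content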
# How it was run: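 HepG2 cells were exposed to compounds at 0.39–200 uM (ten concentrations, duplicate) in 0.5% v/v DMSO for 24 hr. After formaldehyde fixation and Triton permeabilization, Hoechst 33342-stained nuclei were imaged at 20x; DNA content was quantified, with bidirectional fitting against DMSO.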
# [8] = APR_HepG2_StressKinase_1hr: Apredica 1-hour HepG2 Assay for Stress Kinase (AID 2282906); conditions: HepG2 stress kinase (phospho-c-Jun) imaging, actives raise or lower the signal
# How it was run: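 HepG2 cells dosed 0.39-200 uM (0.5% DMSO) for 1 h, then formaldehyde-fixed. Stress kinase read by phospho-c-Jun immunofluorescence using high-content imaging; bidirectional fit vs DMSO.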
# [9] = APR_HepG2_NuclearSize_24hr: Apredica 24-hour HepG2 Assay for Nuclear Size (AID 2282907); conditions: high-content imaging, actives raise or lower the signal
# How it was run: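 HepG2 human liver cells were exposed for 24 hr to compounds at 0.39–200 uM (ten concentrations, duplicate) in 0.5% v/v DMSO. They were then formaldehyde-fixed, Triton-permeabilized and Hoechst 33342-stained, and nuclear diameter was imaged at 20x. Bidirectional fits were made against DMSO.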
# [10] = APR_HepG2_CellLoss_24hr: Apredica 24-hour HepG2 Assay for Cell Loss (AID 2282908); conditions: high-content imaging;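 as to AC50: fit in both directions so a hit may be cell loss or gain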
# How it was run: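 Compounds were tested at 0.39–200 uM in duplicate with 0.5% v/v DMSO final. Cells were then fixed in 3.7% formaldehyde, Hoechst 33342 nuclei were imaged at 20x by HCS, and cell number was fitted bidirectionally against DMSO.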
# [11] = APR_HepG2_MicrotubuleCSK_24hr: Apredica 24-hour HepG2 Assay for Microtubule CSK Stabilty (AID 2282909); conditions: HepG2 microtubule cytoskeleton imaging, actives raise or lower the signal
# How it was run: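 HepG2 cells exposed 24 h to compounds at 0.39–200 uM (duplicate, 0.5% v/v DMSO final), then fixed, permeabilized and immunostained for alpha-tubulin with Hoechst 33342. Cytoskeleton imaged at 20x; bidirectional fit versus DMSO baseline.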
# [12] = APR_HepG2_MitoticArrest_24hr: Apredica 24-hour HepG2 Assay for Mitotic Arrest (AID 2282910); conditions: high-content imaging, actives raise or lower the signal
# How it was run: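 HepG2 cells, 24 h exposure at 0.39-200 uM (10 concentrations, duplicate, 0.5% DMSO). Fixed, stained for phospho-histone H3 with Hoechst; imaged by high-content microscopy, bidirectional fit versus DMSO.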
# [13] = APR_HepG2_MitoMembPot_24hr: Apredica 24-hour HepG2 Assay for Mitochondrial Membrane Potential (AID 2282911); conditions: imaging, actives raise or lower the signal
# How it was run: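 Mitochondrial membrane potential imaged via MitoTracker Red CMXRos (250 nM, 30 min pre-fixation) in fixed HepG2 cells with Hoechst nuclear identification. Ten concentrations 0.39–200 uM, 24 h treatment, 0.5% DMSO; CCCP as positive control.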
# [14] = APR_HepG2_MitoMass_24hr: Apredica 24-hour HepG2 Assay for Mitochondrial Mass (AID 2282912); conditions: high-content imaging, actives raise or lower the signal
# How it was run: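 Human HepG2 liver cells were exposed for 24 hr to compounds at 0.39–200 uM (duplicates, 0.5% v/v DMSO final). They were stained live with 250 nM MitoTracker Red CMXRos for 30 min, fixed in 3.7% formaldehyde, and imaged by HCS fluorescence; signals were fitted bidirectionally against DMSO.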
# [15] = APR_HepG2_p53Act_24hr: Apredica 24-hour HepG2 Assay for p53 Activation (AID 2282913); conditions: high-content imaging, actives raise or lower the signal;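 also: p53 protein immunofluorescence averaged per cell in HepG2 with Hoechst nuclei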
# How it was run: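 Fluorescence imaging of formaldehyde-fixed HepG2 cells labelled for p53 and with Hoechst, 24 h after dosing (0.39–200 uM, duplicate wells, 0.5% v/v DMSO). Signal fitted in both directions relative to DMSO.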
# [16] = APR_HepG2_CellCycleArrest_72hr: Apredica 72-hour HepG2 Assay for Cell Cycle Arrest (AID 2282914); conditions: high-content imaging, actives raise or lower the signal
# How it was run: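 Read-out: nuclear DNA content from Hoechst 33342 high-content imaging (20x, six fields/well) after 3.7% formaldehyde fixation, fitted bidirectionally against DMSO. Treatment was 72 h in HepG2, ten concentrations 0.39–200 uM, duplicate, 0.5% DMSO.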
# [17] = APR_HepG2_CellLoss_72hr: Apredica 72-hour HepG2 Assay for Cell Loss (AID 2282915); conditions: high-content imaging
# How it was run: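 HepG2 cells exposed 72 h to compound at 0.39–200 uM (10 concentrations, duplicate) in 0.5% DMSO. Fixed with 3.7% formaldehyde and Hoechst 33342-stained. Imaged at 20x; nuclear count gives cell number, fitted bidirectionally versus DMSO.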
# [18] = APR_HepG2_MitoMass_1hr: Apredica 1-hour HepG2 Assay for Mitochondrial Mass (AID 2282674); conditions: high-content imaging, actives raise or lower the signal
# How it was run: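 HepG2 cells dosed 1 hr with 0.39-200 uM compound (0.5% DMSO), duplicate wells. Mitochondria stained with 250 nM MitoTracker Red CMXRos for 30 min before formaldehyde fixation, imaged at 20x by ArrayScan; bidirectional fit versus DMSO.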
structure (smiles),measurement,setting,value
COP(=S)(OC)Oc1ccc(SC)c(C)c1,outcome,[1],inactive
same,outcome,[2],inactive
same,outcome,[3],inactive
same,outcome,[4],inactive
same,outcome,[5],inactive
same,AC50,[6],59.1 µM (active)
same,outcome,[7],inactive
same,outcome,[8],inactive
same,outcome,[9],inactive
same,outcome,[10],inactive
same,outcome,[11],inactive
same,outcome,[12],inactive
same,outcome,[13],inactive
same,outcome,[14],inactive
same,outcome,[15],inactive
same,AC50,[16],54.3 µM (active)
same,outcome,[17],inactive
O=S(=O)(O)C(F)(F)C(F)(F)C(F)(F)C(F)(F)C(F)(F)C(F)(F)C(F)(F)C(F)(F)F,outcome,[1],inactive
same,outcome,[3],inactive
same,outcome,[4],inactive
same,outcome,[5],inactive
same,outcome,[6],inactive
same,outcome,[7],inactive
same,outcome,[8],inactive
same,AC50,[9],63.8 µM (active)
same,outcome,[9],inactive
same,AC50,[10],122 µM (active) [middle of 5 runs]
same,AC50,[11],113 µM (active)
same,outcome,[11],inactive
same,AC50,[12],106 µM (active) [middle of 5 runs]
same,outcome,[13],inactive
same,AC50,[14],116 µM (active) [middle of 4 runs]
same,outcome,[14],inactive
same,AC50,[15],111 µM (active) [middle of 4 runs]
same,outcome,[15],inactive
same,outcome,[16],inactive
same,AC50,[17],111 µM (active) [middle of 5 runs]
CC(C)(C)C(O)C(Oc1ccc(Cl)cc1)n1cncn1 (stereo unspecified),outcome,[1],inactive
same,outcome,[3],inactive
same,outcome,[4],inactive
same,outcome,[5],inactive
same,outcome,[6],inactive
same,AC50,[7],97.1 µM (active) and 78.4 µM (active)
same,outcome,[7],inactive
same,outcome,[8],inactive
same,outcome,[9],inactive
same,outcome,[10],inactive
same,outcome,[11],inactive
same,outcome,[12],inactive
same,outcome,[13],inactive
same,outcome,[14],inactive
same,outcome,[15],inactive
same,AC50,[16],105 µM (active) and 88.3 µM (active) and 39.4 µM (active)
same,outcome,[16],inactive
same,AC50,[17],90.5 µM (active) and 96.3 µM (active) and 36.1 µM (active)
same,outcome,[17],inactive
O=C1c2ccccc2C(=O)N1SC(Cl)(Cl)Cl,outcome,[1],inactive
same,outcome,[3],inactive
same,outcome,[4],inactive
same,outcome,[5],inactive
same,outcome,[6],inactive
same,outcome,[7],inactive
same,outcome,[8],inactive
same,outcome,[9],inactive
same,outcome,[10],inactive
same,outcome,[11],inactive
same,outcome,[12],inactive
same,outcome,[13],inactive
same,outcome,[14],inactive
same,outcome,[15],inactive
same,outcome,[16],inactive
same,AC50,[17],30.8 µM (active)
CCC(C)Nc1c([N+](=O)[O-])cc(C(C)(C)C)cc1[N+](=O)[O-] (stereo unspecified),outcome,[1],inactive
same,outcome,[4],inactive
same,outcome,[5],inactive
same,outcome,[18],inactive
same,outcome,[6],inactive
same,AC50,[7],89 µM (active)
same,outcome,[8],inactive
same,outcome,[9],inactive
same,AC50,[10],45.8 µM (active)
same,AC50,[11],27.4 µM (active)
same,outcome,[12],inactive
same,AC50,[13],100 µM (active)
same,outcome,[14],inactive
same,AC50,[16],83.7 µM (active)
same,AC50,[17],64.9 µM (active)
CC[C@H](C)[C@H]1O[C@]2(C=C[C@@H]1C)C[C@@H]1C[C@@H](C/C=C(\C)[C@@H](O[C@H]3C[C@H](OC)[C@@H](O[C@H]4C[C@H](OC)[C@@H](O)[C@H](C)O4)[C@H](C)O3)[C@@H](C)/C=C/C=C3\CO[C@@H]4[C@H](O)C(C)=C[C@@H](C(=O)O1)[C@]34O)O2 (tested in a mixture with another compound),outcome,[1],inactive
same,outcome,[3],inactive
same,AC50,[4],12.6 µM (active)
same,AC50,[5],22.5 µM (active)
same,AC50,[18],26.8 µM (active)
same,outcome,[6],inactive
same,AC50,[7],12.7 µM (active)
same,AC50,[8],22.3 µM (active)
same,outcome,[9],inactive
same,AC50,[10],12.2 µM (active)
same,AC50,[11],120 µM (active)
same,AC50,[12],111 µM (active)
same,outcome,[13],inactive
same,AC50,[14],114 µM (active)
same,outcome,[15],inactive
same,AC50,[16],21.6 µM (active)
same,outcome,[17],inactive
CC(C)(C)C(O)/C(=C\c1ccc(Cl)cc1Cl)n1cncn1 (stereo unspecified),outcome,[1],inactive
same,outcome,[3],inactive
same,outcome,[4],inactive
same,outcome,[5],inactive
same,outcome,[18],inactive
same,outcome,[6],inactive
same,outcome,[7],inactive
same,outcome,[8],inactive
same,outcome,[9],inactive
same,outcome,[10],inactive
same,outcome,[11],inactive
same,outcome,[12],inactive
same,outcome,[13],inactive
same,outcome,[14],inactive
same,outcome,[15],inactive
same,outcome,[16],inactive
same,AC50,[17],15.3 µM (active)
